# Compound activity as filed in PubChem BioAssay.
# IMPase Li cell: cell-permeable IMPase inhibitors with lithium potentiation; AID 1457; CHO-M1 cells, IP1 TR-FRET (IP-One), carbachol + lithium; Potency, µM (titrated, usually from 59.4 µM), most hits filed as inhibitors; actives 0.35% (n = 210,000);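 further: IP1 builds up when IMPase is blocked and the TR-FRET signal falls; nearly all actives have a fitted effect of over 50% in size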
#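 Test compounds were applied to CHO-M1 cells previously cultured for 16–30 h at 2000 per well. A small lithium amount accompanied them; after 30 min at 37C, IP1 was quantified by TR-FRET.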
# ERK EGF block: inhibitors of EGF-stimulated ERK signaling pathway | AID 1454 | actives 0.41% (n = 130,000) | Potency, µM (series often up to 11.5 µM), actives largely listed as inhibitors | HEK293-V1b, EGF-stimulated phospho-ERK AlphaScreen; further: nearly all actives have a fitted effect of over 55% in size
#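 V1b-HEK293, 1% FBS o/n; cpd 30 min 37C; EGF 25 nM final, 5 min; lyse 10 min; AlphaScreen beads 5 h RT. Normalized DMSO basal vs EGF max; Hill AC50.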
# NPSR antagonist: neuropeptide S receptor (human) antagonism, cAMP | Potency, µM (titrated, usually from 38.3 µM), most hits filed as inhibitors | CHO-NPSR cells, cAMP TR-FRET, antagonist mode | actives 1% (n = 220,000) | Q6W5P4; further: nearly all actives have a fitted effect of over 50% in size
# Target sequence (Q6W5P4 whole entry, looked up): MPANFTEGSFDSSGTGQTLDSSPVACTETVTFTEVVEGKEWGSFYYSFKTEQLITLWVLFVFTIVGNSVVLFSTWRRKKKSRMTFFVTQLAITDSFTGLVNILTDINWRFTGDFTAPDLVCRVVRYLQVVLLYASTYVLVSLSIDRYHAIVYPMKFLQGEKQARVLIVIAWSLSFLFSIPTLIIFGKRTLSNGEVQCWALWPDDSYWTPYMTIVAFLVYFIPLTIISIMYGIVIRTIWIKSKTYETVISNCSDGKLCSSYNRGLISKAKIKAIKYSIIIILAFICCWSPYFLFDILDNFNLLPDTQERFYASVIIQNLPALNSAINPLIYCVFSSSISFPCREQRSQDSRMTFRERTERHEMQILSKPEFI
# HTT cytoprotect: Huntington cell model cytoprotection by ATP luminescence; Potency, µM (titrated, usually from 56.4 µM), actives largely listed as activators; actives 0.14% (n = 230,000); PC12 HTT-Q103 induced, cytoprotection, ATP luminescence, 40 h; AID 1471; further: nearly all actives have a fitted effect of over 45% in size
#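 Huntington model: PC12 line, ecdysone-inducible HTTQ103 exon1–GFP, tebufenozide 100 nM. Test articles in a dose series. Endpoint luminescence from cellular ATP.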
# HttQ103 aggreg: inhibitors of mutant huntingtin aggregate formation in PC12 cells. PC12 HttQ103-GFP aggregates, Acumen cytometry, 40 h. Potency, µM (series often up to 46.1 µM), hits mostly inhibitors. actives 1.1% (n = 220,000); further: nearly all actives have a fitted effect of over 60% in size
#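 Steps: seed 1500 PC12 HTTQ103-GFP cells/well; add tebufenozide, 100 nM final; add compound titration; add ATPLite reagent; quantify GFP aggregates by laser scanning cytometry.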
# A number is an active result; i = inactive; ? = inconclusive; nt = not tested or not shown; [ ] = dose if it differs, or a comment. Compounds with a hit are over-represented: about 1.9% of the library has one in this group of screens. The call rests on the fitted dose curve; in most records, active means well fitted curve in the direction sought with a large enough effect; inconclusive means small, poorly fitted or top-dose-only effect, or another doubt; inactive means no such curve, though single readings can be large; an effect the other way counts as inactive or inconclusive.
SMILES,IMPase Li cell,ERK EGF block,NPSR antagonist,HTT cytoprotect,HttQ103 aggreg
Cc1cccc2cc(C#N)c(SCC(=O)NNC(=O)Cc3ccccc3)nc12,?,nt,i,i,i
C=CCNCC(=O)N1N=C(c2ccc3ccccc3c2)CC1c1ccc(OC)cc1 (centres undefined),i,i,i,i[10 µM],13µM
O=C(CN1CCc2ccccc21)NN1CC(=O)N(c2ccc(Cl)cc2)CC1=O,nt,18µM,i,i[10 µM],i[9.22 µM]
CC(C)(C)C(=O)Nc1ccc(C(=O)N/N=C/c2ccccc2OC(=O)c2ccc(Cl)cc2)cc1,i,i,i,i[10 µM],?
Cn1c(=S)[nH]c2c(c1=O)C(C)(C)Cc1ccccc1-2,1.4µM,i,6.3µM,i,i
CCCCn1c(NC(=O)c2ccco2)c(S(=O)(=O)c2ccc(C)cc2)c2nc3ccccc3nc21,?,i,i,nt,?
ClCCl,i,nt,nt,i,nt
Cc1[nH]c2ccc(F)cc2c1CCN(Cc1cccnc1)C(=S)Nc1cccc(F)c1,i,i,10µM,nt,i
C=CCn1c(NC(=O)c2ccccc2)c(C#N)c2nc3ccccc3nc21,nt,nt,nt,i[10 µM],nt
CCc1ccc(S(=O)(=O)/N=C2/C=C(Sc3ncn[nH]3)C(=O)c3ccccc32)cc1,i,?,10µM,i[10 µM],3.5µM
COc1ccc(C(=O)NNC(=O)c2ccccn2)cc1,i,i,i,i[10 µM],i
O=c1cc(-c2ccccc2Cl)oc2c([N+](=O)[O-])c(O)cc(O)c12,i,i,i,?,1.8µM
O[C@@H]1CO[C@H]2[C@@H]1OC[C@@H]2O,nt,nt,nt,i,i
CCc1c2c(nc3cccc(OC)c13)OC(CC)C2 (centres undefined),i,i,nt,i,nt
CCn1c(=S)[nH]c2c(c1=O)C(C)(C)Cc1ccccc1-2,4.5µM,i,?,?,i[9.22 µM]
Cc1nc2ccccc2c(=O)n1/N=C/c1ccco1,i,i,i,nt,i
NC(=O)c1cc2ccc(O)cc2oc1=Nc1ccccc1,i,nt,i,i,7.1µM
CCN(CC)CCCn1c(-c2ccccc2)nc2c(N(CCOC)CCOC)nc(C)nc21,i,i,nt,i,nt
Cn1c(N=Nc2ccc(N3CCOCC3)cc2)[n+](C)c2ccccc21,i,16µM,7.9µM,nt,nt
CN1CCc2cc(O)c(O)cc2[C@H](c2ccccc2)C1,nt,nt,nt,i[1.9 µM],nt
COc1ccc2c(c1)OCc1c-2oc2cc(OC)ccc12,i,i,nt,nt,nt
Cc1ccccc1N=C/C=C1/C=C(c2ccccc2)OC(C)(C)O1,i,i,i,i[10 µM],i
COc1cc(/C=C\C(=O)CC(=O)/C=C\c2ccc(O)c(OC)c2)ccc1O,nt,nt,nt,i,nt
COc1cc(-c2nnc(COc3ccc4cc(Br)ccc4c3)o2)cc(OC)c1OC,14µM,nt,i,i,i
O=C(CCl)N1N=C(c2ccco2)CC1c1cccs1 (centres undefined),i,i,i,i[10 µM],11µM
SMILES,IMPase Li cell,ERK EGF block,NPSR antagonist,HTT cytoprotect,HttQ103 aggreg
CN(C(=O)COC(=O)CNC(=O)c1ccccc1Cl)c1ccccc1,i,i,i,i,i
Brc1cc2c(cc1Br)OCCOCCOCCOCCO2,i,i,i,i,i
CCNc1ncc2nc(-c3ccc(F)cc3)c(=O)n(CCOC)c2n1,?,nt,nt,i,nt
O=S(=O)(Nc1cc(Sc2cccc3cccnc23)c(O)c2ccccc12)c1ccc(F)cc1,i,i,i,nt,22.4µM
COc1cc2c(C)nc3c(c(C)nn3-c3ccccc3)c2cc1OC,11µM,i,i,i[10 µM],i[9.22 µM]
Cc1ccc(-c2ccc(/C=N/NC(N)=S)o2)cc1,nt,i,6.3µM,i[10 µM],i[9.22 µM]
Cc1nn(-c2nnc(NCc3ccccc3)nn2)c(C)c1Br,i,22µM,i,nt,?
COc1cc2c(cc1O)CCN[C@@]21CS[C@H]2c3c(OC(C)=O)c(C)c4c(c3C(COC1=O)N1C2C2c3c(cc(C)c(OC)c3O)CC([C@@H]1O)N2C)OCO4 (some centres undefined),nt,nt,nt,i,0.0025µM
CCCCCCCC/C=C\C/C=C\C/C=C\CCCC(=O)NCCO,i,i,nt,i,nt
COc1cc(C2C=C(C34CC5CC(CC(C5)C3)C4)NC(=S)N2)cc(OC)c1OC (centres undefined),i,nt,10µM,i,i
O=c1c(-c2ccccc2)nc2cnc(Oc3cccc(Cl)c3)nc2n1C1CC1,i,nt,nt,?,nt
CCCCCCCCCCCCOCCCN,nt,nt,nt,i,i
COC(=O)[C@H](Cc1ccccc1)NC(=O)O[C@@H]1C(=O)c2ccc(OC)cc2O[C@H]1c1ccc2c(c1)OCO2,i,i,nt,i,nt
COc1ccc(S(=O)(=O)Nc2ccccc2C(=O)Nc2nc(-c3ccc(F)cc3)cs2)cc1OC,i,?,i,?,10µM
CC(C)(C)OC(=O)NCCCC[C@H](NC(=O)c1nc[nH]c1C(=O)NC1CCN(C(=O)OC(C)(C)C)CC1)C(=O)OC(C)(C)C,nt,i,10µM,i[10 µM],i[9.22 µM]
C=CCN1CCCC1CNC(=O)c1cc(S(N)(=O)=O)cc(OC)c1OC (centres undefined),nt,nt,nt,?,i
C[C@@]12CC(=O)C3=C(CCCC3=O)N1CCc1ccccc12,i,i,nt,i,nt
c1ccc(-c2nc(N3CCN(c4ccccc4)CC3)nc(-n3ccnc3)n2)cc1,nt,nt,?,i,14µM
CCCCCCCCCCCCCCCC[n+]1cccc2ccccc21,i,?,?,i[10 µM],7.9µM
Cc1ccc(SC[C@H](c2ccccc2)N2CCN(CC(C)C)CCC2=O)cc1,nt,32µM,?,i[10 µM],i[9.22 µM]
COc1ccc(-c2nnc(COc3ccc4ccccc4c3)o2)cc1OC,i,nt,i,i[10 µM],i
